The source of these data is PubChem BioAssay AID504454 (NMMLSC, 2011).

Molecules are shown by their SMILES. Among all 340,000 compounds or so, about 1,400 (0.41%) were called active. Many of the other results were omitted from the sample, so actives are more common in it than they were. Values without a mark were called inactive.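 How the source made its calls: active means response above a set limit, near 3 SD of response in nonfluorescent compounds (cut at about 42% in these data); inactive means the rest.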

This test deals with Beta-2 adrenergic receptor (Homo sapiens) (UniProt P07550). As to the kind of experiment: beta2AR agonists driving receptor internalization, primary screen, cell-based, FAP fluorogen, flow cytometry (AID 504454). The following applies: Am2.2-beta2AR cells, hits give high values, concentration not given here. (In general: In flow cytometry, cells or beads pass a laser one at a time.)
Chain of Beta-2 adrenergic receptor (Homo sapiens) (P07550 whole entry, looked up): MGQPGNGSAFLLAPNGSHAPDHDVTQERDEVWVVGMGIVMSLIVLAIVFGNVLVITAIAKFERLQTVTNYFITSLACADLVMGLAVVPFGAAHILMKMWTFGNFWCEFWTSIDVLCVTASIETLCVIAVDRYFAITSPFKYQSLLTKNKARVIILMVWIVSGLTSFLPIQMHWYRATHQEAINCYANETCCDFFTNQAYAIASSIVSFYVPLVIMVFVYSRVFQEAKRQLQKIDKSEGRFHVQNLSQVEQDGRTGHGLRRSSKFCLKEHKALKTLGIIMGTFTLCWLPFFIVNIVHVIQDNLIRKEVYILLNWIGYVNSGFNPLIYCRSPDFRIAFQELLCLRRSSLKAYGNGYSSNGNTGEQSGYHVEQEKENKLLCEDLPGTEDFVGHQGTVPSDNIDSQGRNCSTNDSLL
With `COc1ccc(N2C(=O)CC(Sc3n[nH]c(-c4ccc(C)cc4)n3)C2=O)cc1` (stereo not given), the response was 1.89%.
The same measure for `O=C(c1ccccc1)c1ccc2nc(N3CCCCC3)c3nncn3c2c1`: -11.4%; for `COc1ccc(CS(=O)/C(Cl)=C(/Cl)C(=O)Nc2ccc(OC)nc2)cc1` (stereo not given): 52.3% (active).
To `CCC(c1nnc(SCC(=O)NNC(=O)c2ccccc2)n1Cc1ccccc1)N(C)C` (stereo not given) belongs -7.18%; to `COCC1CCN(C(=O)CCc2nnc(C3(c4ccc(Cl)cc4)CCC3)o2)C1` (stereo not given), -4.25%.
The same measure for `CC/S(CC1CC1(Cl)Cl)=N\S(=O)(=O)c1ccc(C)cc1` (stereo not given): -2.93%; for `C#CCOCCOCCOCCNc1nc(N2CCN(C(=O)[C@H](CCC(=O)O)n3cc(CN)nn3)CC2)nc(N2CCN(C(=O)[C@H](CCC(=O)O)n3cc(CN)nn3)CC2)n1`: -3.45%.
As to `COCCNC(=O)C1CCN(S(=O)(=O)c2ccc3c(c2)OCCO3)CC1`, the response is -3.08%.
In the case of `Cc1ccc(NC(=O)CN(C)C(=O)Cn2nnc(-c3ccccc3)n2)cc1`, the response is -5.12%.
To `CC(=O)Nc1ccc(NC(=O)C2CCCN(S(=O)(=O)c3ccc(Cl)cc3)C2)cc1` (stereo not given) belongs -2.61%; to `COc1ccc(C2c3[nH]c4ccccc4c3CCN2CCCn2cccn2)cc1C` (stereo not given), -1.99%; to `CCc1cc(-c2nnc(SCC(=O)NC3CC3)n2C)cs1`, -9.66%.
To `Cc1cc(C)c(C2C3=C(Nc4c2c(C)nn4-c2ccccn2)c2ccccc2C3=O)c(C)c1` (stereo not given) belongs 69.5% (active).
To `CCN1CCC(=NNC(=O)c2ccc(C)c([N+](=O)[O-])c2)CC1` belongs 2.52%; to `COc1ccc(-n2c(=O)[nH]c3cc(C(=O)NCCc4ccc(OC)c(OC)c4)ccc3c2=O)c(OC)c1`, 2.93%; to `CCN1CCC(O)(/C=C/c2ccc(C)cc2)C(C(=O)/C=C/c2ccc(C)cc2)C1` (stereo not given), 52.9% (active).
`Nc1cc(N2CCCCCC2)c2nonc2c1[N+](=O)[O-]`: the response is 7.26%.
To `COc1ccc(CCNC(=O)C2CCCN(S(=O)(=O)c3ccc(OC)cc3)C2)cc1` (stereo not given) belongs -1.09%; to `COc1ccc(S(=O)(=O)N2CCCC(C(=O)Nc3ccc(NC(=O)c4ccccn4)cc3)C2)cc1` (stereo not given), 46.4% (active).
The same measure for `COCc1cc(C)nc2sc(C(=O)NC3CCCCC3)c(N)c12`: -21.3%; for `COc1cc(C#Cc2ccc3cc(CCCO)oc(=O)c3c2)cc(OC)c1`: 45.9% (active); for `C#CCOc1ccc(/C=C2/C(=O)ON=C2C)cc1OCC`: -1.93%.
As to `O=c1[nH]c(=S)[nH]c(O)c1/C=C1\C=Nc2ccccc21`, the response is 57.7% (active).
To `Cc1cc(N2CCOCC2)nc(-c2ccc(Br)cc2)n1` belongs -1.94%; to `COCCCn1c(SCc2cccc(OC)c2)nc2cc(OC)c(OC)cc2c1=N`, 7.49%.
Take `NC(=O)c1ccsc1NC(=O)COC(=O)Cc1n[nH]c(=O)c2ccccc12`: the response was -0.52%.
The same measure for `CC1=C(C)CC(C(=O)NNC(=O)c2ccccc2O)C(C(=O)O)C1` (stereo not given): -13%; for `NC[C@H](Cc1ccccc1)NCCc1cc(C(F)(F)F)cc(C(F)(F)F)c1`: 19%; for `Cc1nn(Cc2ccccc2)c(C)c1C(=O)N1CCN(CC(=O)Nc2ccccc2Cl)CC1`: 4.22%.
To `CC1Cc2ccccc2N1C(=O)Cn1cnc2ccccc2c1=O` (stereo not given) belongs 6.28%; to `CCCCCc1ccc(-c2ccc(C(=O)O)cc2)nc1`, -1.17%.
To `O=C(/C=C/c1ccco1)NC(=S)N1CCCCC1` belongs 88.5% (active); to `Cc1ccc2[nH]c(=O)c(CN(C)S(=O)(=O)c3cccc4nonc34)cc2c1`, -5.68%.
Take `COC(=O)c1ccc(OCC(=O)NC(C)(C)C)cc1`: the response is 6.76%.
In the case of `Brc1ccccc1CN1CCC(Cc2ccccc2)CC1`, the response was 4.82%.
As for `CCN1CCN(C(=O)CSc2ccc(C)cc2)CC1`, the response was 11.4%.
As for `Cc1ccc2nc(-c3ccc(NC(=O)c4cccnc4)cc3)oc2c1`, the response is 17.5%.
As for `NC(=O)C1CCN(C(=O)/C(=C/c2ccco2)NC(=O)c2ccccc2)CC1`, the response is 1.8%.
In the case of `C#CCOCCOCCOCCNc1nc(N2CCN(C(=O)[C@H](CCCN=C(N)N)n3cc(C(N)[C@@H](C)CC)nn3)CC2)nc(N2CCN(C(=O)[C@H](CO)n3cc([C@@H](N)C(C)C)nn3)CC2)n1` (stereo not given in full), the response was -10.2%.
Regarding `NC(N)=N/N=C/c1ccc(OCc2ccc(Cl)cc2Cl)cc1`, the response was 59.6% (active).
The same measure for `CCOc1cc(/C=C2/N=C(c3ccc(C(C)(C)C)cc3)OC2=O)cc(Cl)c1OS(C)(=O)=O`: -2.17%; for `CCCCCCSc1ccc(-c2nc3ccc(Cl)cn3c2NCc2ccccc2)cc1`: -5.85%.
The same measure for `C#CCOCCOCCOCCNc1nc(N2CCN(C(=O)CCCCCCCCCCNC(=O)[C@H](CCCCN)n3cc(C)nn3)CC2)nc(N2CCN(C(=O)CCCCCCCCCCNC(=O)[C@H](CO)n3cc(CCCSC)nn3)CC2)n1`: 77% (active); for `C=CCNC(=O)C1CC=CCC1C(=O)O` (stereo not given): -0.29%; for `CCOC(=O)c1cnc(SCC(=O)Nc2ccccc2C(=O)OC)nc1N`: 2.55%.
To `C#CCOCCOCCOCCNc1nc(N2CCN(C(=O)CCCCCCCCCCNC(=O)Cn3cc(CCCCCN)nn3)CC2)nc(N2CCN(C(=O)CCCCCCCCCCNC(=O)[C@H](CO)n3cc(CCCSC)nn3)CC2)n1` belongs 64.5% (active); to `Cc1cc(C)n(CCNS(=O)(=O)c2ccc(Cl)cc2)n1`, -1.1%.
Turning to `CC(C)OC(=O)c1ccc(COc2ccc3ccc(=O)oc3c2)o1`, the response was -3.14%.
The same measure for `COc1ccc(C2CC(c3cccs3)Nc3nnnn32)cc1` (stereo not given): 12.6%; for `Cc1ccc(S(=O)(=O)NCCc2nnc3ccc(SCc4cccnc4)nn23)cc1`: -8.28%.
To `Cc1ccn2cc(-c3nonc3C)cc2c1` belongs 15.2%.
To `Cc1nc(-c2ccc(Cl)cc2)sc1C1(C)CC(c2ccc(Br)cc2)=NO1` (stereo not given) belongs -4.06%; to `Cc1ccc(N2C(=O)CC(N3CCSCC3)C2=O)c(C)c1` (stereo not given), -0.71%.
For `Oc1ccccc1C1=NN(c2ccccc2)C(c2ccccc2)C1` (stereo not given), the response is 13.4%.
Take `CCOC(=O)N/N=C/c1cn(Cc2ccccc2Cl)c2ccccc12`: the response is -0.12%.
To `Cc1ccc(Cl)cc1NC(=O)CN1CCN(S(=O)(=O)N2CCOCC2)CC1` belongs 81.7% (active); to `Clc1cccc(-c2nc(NCC3CCCO3)c3ccccc3n2)c1` (stereo not given), -5.27%.
The same measure for `CC(=O)Nc1ccc(NC(=O)C(C)OC(=O)c2ccccc2C(=O)c2ccc(Cl)c([N+](=O)[O-])c2)cc1` (stereo not given): 20.8%.
In the case of `CCN1CCC2(CC1)N=C(c1ccc(F)cc1)C(=S)N2C(=O)c1ccc(C)cc1`, the response is 85.6% (active).
The same measure for `Cc1n[nH]c(=O)c2c1nnn2Cc1ccc(F)cc1`: 2.64%; for `Cc1ccc(CN2CCN(/N=C/c3cccnc3)CC2)c(C)c1`: 4.74%.
Consider `CSCC(=O)N1CCCC(C(=O)c2cc(F)ccc2F)C1` (stereo not given), for which the response was -14.2%.
To `C=CCOc1ccc(/C=C2/C(=O)ON=C2C)cc1OCC` belongs 4.94%.
To `Cc1ccc(C(=O)N/C(=C\c2ccco2)C(=O)N2CCSCC2)cc1C` belongs -0.71%; to `Cc1cc(C)c(S(=O)(=O)n2cc(C(C)C(N)C(=O)O)c3ccccc32)c(C)c1` (stereo not given), 3.12%; to `COc1cc(/C=C2/C(=O)ON=C2C)ccc1OCc1ccccc1F`, 88.8% (active).
As for `Cc1ccccc1NC(=O)C(C)OC(=O)CCC(=O)N(CC(C)C)c1c(N)n(CC(C)C)c(=O)[nH]c1=O` (stereo not given), the response is -6.93%.
For `Cc1cccc(C=CC(=O)c2ccc(Cl)cc2)c1`, the response is 0.41%.
To `O=C(Nc1ccccc1Cl)/C(Cl)=C(\Cl)S(=O)c1ccccc1` (stereo not given) belongs 56.9% (active).
The same measure for `O=C1c2oc3ccccc3c(=O)c2C(c2cccc(O)c2)N1c1ccccn1` (stereo not given): -12.8%.
To `Cc1ccc(-c2nnc(SCC(=O)N/N=C/c3cccs3)n2-c2ccc(C)cc2)cc1` belongs -11.9%.
Take `Cc1c(/C=N/N2C(=O)C3C4C=CC(C4)C3C2=O)c2ccccc2n1C` (stereo not given): the response was -4.99%.
For the compound `COCCN1C(=O)c2oc3c(C)cc(C)cc3c(=O)c2C1c1cccc(O)c1` (stereo not given), the response was 51.7% (active).
For `COc1ccc(NC(=O)CN(C)C(=O)c2cccc(S(=O)(=O)N3CCN(c4ccccc4)CC3)c2)cc1`, the response is 6.13%.
On to `C=CCNC(=O)COC(=O)c1ccccc1C(=O)N(C)C1CCCCC1`, for which the response was 2.56%.
Take `O=[N+]([O-])/C=C/c1ccc2c(ccn2Cc2ccccc2)c1`: the response was 48.2% (active).
Turning to `CCCC(=O)Nc1nnc(CC(=O)OCC)s1`, the response is 8.2%.
The same measure for `O=C(NCC1CC1)c1onc(CSc2ccccc2)c1C(=O)NCC1CC1`: -4.02%; for `COC(=O)N/N=C/c1cn(CCCOc2ccc(C)cc2)c2ccccc12`: 105% (active); for `Cc1cc(C)nc(S/C=C/C(=O)c2ccccc2)n1`: 41.9%.
The same measure for `O=S(=O)(Cc1cc(Sc2ccccc2)nc(-c2ccccc2)n1)c1ccccc1`: 7.22%; for `CC(C)(CSc1nncn1/N=C/c1ccco1)NS(=O)(=O)c1ccc(Cl)cc1`: 45.9% (active).
The same measure for `COC(=O)c1ccc(Sc2ccc(F)cc2)c(N)c1`: -3.98%; for `O=C(COc1cccnc1[N+](=O)[O-])Nc1ccc(Cl)cc1F`: -3.75%.
For `CCc1c(SCCC(=O)O)nc2ccccc2c1C`, the response was -4.7%.
